According to PubChem BioAssay AID1159580 (chemical genetic matrix, 2015):
The campaign covered roughly 5,500 compounds. About 2,000 (36%) were called active. Roughly 18% stayed inconclusive and do not appear here. Cut-off read from the data, not from the text of the source: active = normalized growth mostly below about 0.91 (no sharp cut-off); inconclusive = no clear call, values can overlap the other calls; inactive = mostly above about 0.92. Some of the results follow.

Test: chemical genetic growth profiling, strain panel (AID 1159580);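 note: tested at 20 µM; growth read once vehicle control cultures reached saturation at 30 °C; 1 = growth at the plate median or of vehicle wells; lower values mean less growth of the strain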
Conditions: growth OD

Measured: normalized growth

CCOP(=S)(OCC)Oc1cc(C)nc(C(C)C)n1
inactive: S. cerevisiae deletion strains, locus YAL013W, strain DEP1, stronger effect = lower value 0.978 | S. cerevisiae deletion strains, locus YBR021W, strain FUR4, stronger effect = lower value 1.03 | S. cerevisiae deletion strains, locus YBR229C, strain ROT2, stronger effect = lower value 0.955 | S. cerevisiae deletion strains, locus YCL029C, strain bik1, stronger effect = lower value 0.985 | S. cerevisiae deletion strains, locus YDL035C, strain GPR1, stronger effect = lower value 0.946 | S. cerevisiae deletion strains, locus YDL074C, strain BRE1, stronger effect = lower value 0.901 | S. cerevisiae deletion strains, locus YDL101C, strain DUN1, stronger effect = lower value 0.96 | S. cerevisiae deletion strains, locus YDL134C, strain PPH21, stronger effect = lower value 0.995 | S. cerevisiae deletion strains, locus YDL185W, strain tfp1, stronger effect = lower value 0.972 | S. cerevisiae deletion strains, locus YDL192W, strain arf1, stronger effect = lower value 0.985 | S. cerevisiae deletion strains, locus YDR101C, strain arx1, stronger effect = lower value 1 | S. cerevisiae deletion strains, locus YDR150W, strain NUM1, stronger effect = lower value 0.984 | S. cerevisiae deletion strains, locus YDR162C, strain NBP2, stronger effect = lower value 0.976 | S. cerevisiae deletion strains, locus YDR318W, strain mcm21, stronger effect = lower value 0.98 | S. cerevisiae deletion strains, locus YDR388W, stronger effect = lower value 0.991 | S. cerevisiae deletion strains, locus YDR502C, strain sam2, stronger effect = lower value 0.994 | S. cerevisiae deletion strains, locus YEL061C, strain CIN8, stronger effect = lower value 0.989 | S. cerevisiae deletion strains, locus YER110C, stronger effect = lower value 0.981 | S. cerevisiae deletion strains, locus YER155C, strain BEM2, stronger effect = lower value 0.996 | S. cerevisiae deletion strains, locus YER167W, strain BCK2, stronger effect = lower value 0.99 | S. cerevisiae deletion strains, locus YGL078C, strain dbp3, stronger effect = lower value 0.995 | S. cerevisiae deletion strains, locus YGL086W, strain mad1, stronger effect = lower value 0.989 | S. cerevisiae deletion strains, locus YGL248W, strain PDE1, stronger effect = lower value 0.961 | S. cerevisiae deletion strains, locus YGR078C, strain PAC10, stronger effect = lower value 0.976 | S. cerevisiae deletion strains, locus YGR135W, strain pre9, stronger effect = lower value 0.995 | S. cerevisiae deletion strains, locus YGR229C, strain SMI1, stronger effect = lower value 0.991 | S. cerevisiae deletion strains, locus YGR252W, strain gcn5, stronger effect = lower value 0.998 | S. cerevisiae deletion strains, locus YHR030C, strain SLT2, stronger effect = lower value 0.988 | S. cerevisiae deletion strains, locus YHR079C, strain IRE1 (second series), stronger effect = lower value 0.994 | S. cerevisiae deletion strains, locus YHR094C, strain hxt1, stronger effect = lower value 0.996 | S. cerevisiae deletion strains, locus YHR129C, strain ARP1, stronger effect = lower value 0.977 | S. cerevisiae deletion strains, locus YHR200W, strain rpn10, stronger effect = lower value 0.993 | S. cerevisiae deletion strains, locus YIL066C, strain RNR3, stronger effect = lower value 0.979 | S. cerevisiae deletion strains, locus YIL073C, strain SPO22, stronger effect = lower value 1.01 | S. cerevisiae deletion strains, locus YIL125W, strain kgd1, stronger effect = lower value 0.993 | S. cerevisiae deletion strains, locus YIR030C, strain dcg1, stronger effect = lower value 0.995 | S. cerevisiae deletion strains, locus YJL095W, strain BCK1, stronger effect = lower value 0.973 | S. cerevisiae deletion strains, locus YJL134W, strain LCB3, stronger effect = lower value 0.982 | S. cerevisiae deletion strains, locus YJL168C, strain set2, stronger effect = lower value 0.987 | S. cerevisiae deletion strains, locus YJL187C, strain SWE1 (second series), stronger effect = lower value 0.978 | S. cerevisiae deletion strains, locus YJR043C, strain POL32, stronger effect = lower value 0.991 | S. cerevisiae deletion strains, locus YJR075W, strain HOC1, stronger effect = lower value 0.977 | S. cerevisiae deletion strains, locus YKL009W, strain mrt4, stronger effect = lower value 0.949 | S. cerevisiae deletion strains, locus YKL068W, stronger effect = lower value 0.993 | S. cerevisiae deletion strains, locus YKL085W, strain MDH1 (second series), stronger effect = lower value 0.988 | S. cerevisiae deletion strains, locus YKL085W, strain MDH1, stronger effect = lower value 0.988 | S. cerevisiae deletion strains, locus YKL190W, strain CNB1, stronger effect = lower value 0.993 | S. cerevisiae deletion strains, locus YKR001C, strain vps1, stronger effect = lower value 0.999 | S. cerevisiae deletion strains, locus YLR039C, strain RIC1, stronger effect = lower value 0.966 | S. cerevisiae deletion strains, locus YLR058C, strain SHM2, stronger effect = lower value 0.971 | S. cerevisiae deletion strains, locus YLR102C, strain apc9, stronger effect = lower value 0.987 | S. cerevisiae deletion strains, locus YLR262C, strain YPT6, stronger effect = lower value 0.946 | S. cerevisiae deletion strains, locus YLR268W, strain sec22, stronger effect = lower value 0.993 | S. cerevisiae deletion strains, locus YLR330W, strain CHS5, stronger effect = lower value 0.989 | S. cerevisiae deletion strains, locus YLR342W, strain FKS1 (second series), stronger effect = lower value 0.975 | S. cerevisiae deletion strains, locus YLR371W, strain rom2, stronger effect = lower value 0.995 | S. cerevisiae deletion strains, locus YLR418C, strain cdc73, stronger effect = lower value 0.959 | S. cerevisiae deletion strains, locus YML016C, strain PPZ1, stronger effect = lower value 0.993 | S. cerevisiae deletion strains, locus YML032C, strain rad52, stronger effect = lower value 0.989 | S. cerevisiae deletion strains, locus YML124C, strain tub3, stronger effect = lower value 0.998 | S. cerevisiae deletion strains, locus YMR078C, strain ctf18, stronger effect = lower value 0.991 | S. cerevisiae deletion strains, locus YMR223W, strain ubp8, stronger effect = lower value 0.988 | S. cerevisiae deletion strains, locus YMR263W, strain SAP30, stronger effect = lower value 0.98 | S. cerevisiae deletion strains, locus YMR307W, strain GAS1, stronger effect = lower value 0.976 | S. cerevisiae deletion strains, locus YNL067W, strain RPL9B, stronger effect = lower value 0.972 | S. cerevisiae deletion strains, locus YNL128W, strain TEP1, stronger effect = lower value 0.957 | S. cerevisiae deletion strains, locus YNL153C, strain GIM3, stronger effect = lower value 0.984 | S. cerevisiae deletion strains, locus YNL233W, strain BNI4, stronger effect = lower value 0.984 | S. cerevisiae deletion strains, locus YNL250W, strain rad50, stronger effect = lower value 0.984 | S. cerevisiae deletion strains, locus YNL271C, strain bni1, stronger effect = lower value 0.992 | S. cerevisiae deletion strains, locus YNL298W, strain CLA4, stronger effect = lower value 0.995 | S. cerevisiae deletion strains, locus YNL307C, strain MCK1, stronger effect = lower value 0.998 | S. cerevisiae deletion strains, locus YNL322C, strain KRE1, stronger effect = lower value 0.978 | S. cerevisiae deletion strains, locus YNR052C, strain pop2, stronger effect = lower value 0.99 | S. cerevisiae deletion strains, locus YOL006C, strain TOP1, stronger effect = lower value 0.967 | S. cerevisiae deletion strains, locus YOL012C, strain htz1 0.881 | S. cerevisiae deletion strains, locus YOL147C, strain pex11, stronger effect = lower value 0.998 | S. cerevisiae deletion strains, locus YOR061W, strain CKA2, stronger effect = lower value 0.967 | S. cerevisiae deletion strains, locus YOR069W, strain VPS5, stronger effect = lower value 0.989 | S. cerevisiae deletion strains, locus YOR136W, strain idh2, stronger effect = lower value 0.986 | S. cerevisiae deletion strains, locus YOR144C, strain elg1, stronger effect = lower value 0.995 | S. cerevisiae deletion strains, locus YOR184W, strain ser1, stronger effect = lower value 0.987 | S. cerevisiae deletion strains, locus YOR316C, strain cot1, stronger effect = lower value 0.975 | S. cerevisiae deletion strains, locus YPL055C, strain LGE1, stronger effect = lower value 0.956 | S. cerevisiae deletion strains, locus YPL241C, strain CIN2, stronger effect = lower value 0.989 | S. cerevisiae deletion strains, locus YPR119W, strain clb2, stronger effect = lower value 0.997 | S. cerevisiae deletion strains, locus YPR141C, strain kar3, stronger effect = lower value 0.984 | S. cerevisiae deletion strains, locus YPR163C, strain tif3, stronger effect = lower value 1 | S. cerevisiae deletion strains, locus YPR167C, strain met16, stronger effect = lower value 0.987 | S. cerevisiae deletion strains, strain wtn01, stronger effect = lower value 1 | S. cerevisiae strains, strain wild type, stronger effect = lower value 0.987
